Among the data in PubChem BioAssay (NCI) are growth values, retold here.

Values joined by “and” are separate entries in the source; they are usually repeats but may differ in a detail not shown here. Equal entries are not always repeated. Compounds without any hit were thinned out: in the full panel of roughly 83,000, 20% have a hit.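 Single-dose data. Exposure time 48 hours. Values below 10 considered active.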 Active and inactive are the calls of the source.

The assay relates to MDA-MB-468 breast. The assay can be described thus: NCI-60 one-dose screen, 48 h (100 = growth as untreated, 0 = no growth, -100 = all killed). The note with it: 10 µM unless noted.
Turning to `COc1ccc(/C=C(/C#N)n2nnc3cccc(F)c32)cc1`, the growth is -5.27% (active).

With `O=C(CSc1nc2ccc([N+](=O)[O-])cc2[nH]1)Nc1ccc(F)c(Cl)c1`, the growth was -14.9% (active).

For `COc1ccc(Cn2cc3c(c2-c2cc(OC)c(OC)c(OC)c2)CCCc2cnoc2-3)cc1`, the growth was 48.6% (inactive).

As for `CCN1C(=O)N(CC)C2C1NN=c1s/c(=C\c3ccccc3F)c(=O)n12` (stereo not given), the growth is 10.9% (inactive).

As to `NS(=O)(=O)c1ccc(Nc2nc(O)c(/C=C3\C=Nc4ccccc43)s2)cc1`, the growth was 104% (inactive).

Consider `c1ccc(CN=C(NCc2ccccc2)NCc2ccccc2)cc1`, for which the growth is -14.8% (active).

`O=C(O)c1cccnc1Br`: the growth is 102% (inactive).

As to `Cc1nn(-c2ccccc2)c(Cl)c1C(CC(=O)c1ccc(Cl)cc1)CC(=O)c1ccc(Cl)cc1`, the growth was 87.7% (inactive).

As to `C=CCCCCCCCCC(=O)OC(C)C`, the growth was 97.5% (inactive).

As for `CC1(c2ccccc2Cl)NC(=O)NC1=O` (stereo not given), the growth was 96.7% (inactive).

Consider `CN1CCN(c2nc(NCCNc3ccnc4cc(Cl)ccc34)c3ccccc3n2)CC1`, for which the growth is -51.6% (active).

In the case of `CCOS(=O)(=O)c1ccc([N+](=O)[O-])cc1`, the growth was 119% (inactive).

For the molecule `Cc1ccc(S(=O)(=O)Nc2cc(Sc3ccccc3)c(O)c3ccccc23)cc1`, the growth was -53.9% (active).

As for `COc1cc(OC)c(C(=O)/C=C/c2cccc(OC(C)=O)c2)cc1CC=C(C)C`, the growth was 58.3% (inactive).

For `Nc1nc(N)c2c(n1)NC(c1sc(Cl)nc1Cl)CC(c1ccc3c(c1)OCO3)=N2` (stereo not given), the growth was -13.3% (active).

Turning to `COc1ccc(-c2cc(-c3nnc(SC/C(=N\O)c4ccccc4)n3-c3ccccc3)c3ccccc3n2)cc1`, the growth was 107% (inactive).

For `COc1ccc(C(=O)/C=C/c2c(Cl)nc3c(c(C)nn3-c3ccccc3)c2-c2ccc(Br)cc2)cc1`, the growth was 103% (inactive).

`COc1ccc(OC)c(/C=C2\Oc3cc(OCCCN4CCCC4)ccc3C2=O)c1`: the growth was 77.7% (inactive).

Turning to `O=C1c2ccccc2C2N1CCC1CCc3ccccc3N12` (stereo not given), the growth is 95.1% (inactive).

Regarding `COc1cccc(/C=C/C(=O)c2c(C)nc3ccccc3c2/C=C/c2ccccc2)c1OC`, the growth was 43.3% (inactive).

For `COc1ccc(-c2oc3cc(O)cc(O)c3c(=O)c2OC)cc1O`, the growth was -3.48% (active).

In the case of `Nc1nc(I)c2ncn(C3OC(CO)C(O)C3O)c2n1` (stereo not given), the growth was 115% (inactive).

Consider `CCCCC/C=C/C(C)=C/C1CC(C)C/C=C/CCC(O)C(OC(N)=O)CCC(C)CC(O)C(C)C(=O)O1` (stereo not given), for which the growth is 94.9% (inactive).

For `C=C1C(=O)O[C@H]2[C@H]1CC/C(COC(=O)/C=C\C(=O)NCc1ccc(Cn3c(=O)sn(-c4ccc(C#N)cc4)c3=O)cc1)=C\CC[C@@]1(C)O[C@@H]21`, the growth was -87.6% (active).

With `CCN1CCN(Cc2cn(-c3ccc(S(N)(=O)=O)cc3)nn2)CC1`, the growth was 99.7% (inactive).

As for `Cc1ccc(-c2csc(NC(=O)c3ccccc3CN3C(=O)c4ccccc4C3=O)n2)cc1`, the growth is 92.1% (inactive).

Consider `Cc1nnc(NC/C=C/c2ccccc2)s1`, for which the growth is 106% (inactive) and 92% (inactive).

As for `Cc1cc(NCCCCNc2ccnc3cc(Cl)ccc23)nc(Nc2ccc(C(=O)N3CCCCC3)cc2)n1`, the growth was -42.3% (active).

`COc1cc2ncnc(Nc3ccc(Oc4ccnc(C)c4)c(C)c3)c2cc1NC(=O)CC1CCSS1` (stereo not given): the growth was -67% (active).

For the molecule `CCn1c2ccc(/C=N/OCCCN(C)C)cc2c2cc(/C=N/OCCCN(C)C)ccc21`, the growth is -66.6% (active).

On to `CN(C)CCN1C(=O)c2cccc3c(N)ccc(c23)C1=O`, for which the growth was 38.7% (inactive).

In the case of `c1cncc(CNc2ccccc2-c2nnc(Nc3ccc4c(c3)OCO4)o2)c1`, the growth was -1.51% (active).

As to `COc1ccc(CCN2C(=O)CCC3=C2CCCC3=O)cc1OC`, the growth is 105% (inactive).

For `CC(=O)c1c(OCC#N)ccc2c(C)cc(=O)oc12`, the growth is 93.2% (inactive).

On to `COC(=O)c1c(C(=O)OC)c2ccc3c4ncccc4ccc3n2c1C(=O)c1ccc(C)cc1`, for which the growth was 79.1% (inactive).

As for `O=c1oc2ccc(Cl)cc2cc1-c1cs/c(=N/N=C\c2ccc(Cl)cc2)n1/N=C/c1ccc(Cl)cc1`, the growth was 114% (inactive).

Regarding `CC1OC(OC2C(OC3CCC4(C)C(CCC5(C)C4CC=C4C6CC(C)(C)CCC6(CO)C(O)CC45C)C3(C)C)OC(C(=O)O)C(OC3OC(COC4OC(CO)C(O)C(O)C4O)C(O)C(O)C3O)C2O)C(O)C(O)C1O` (stereo not given), the growth is -80.5% (active).

With `CCN1C(=S)N(CC)C2C1NN=C1SC(c3ccccc3)=CC(=O)N12` (stereo not given), the growth was 92.6% (inactive).

As to `O=C1c2cccc3c(-c4ccc(-c5nc6c7ccccc7c7ccccc7c6[nH]5)cc4)ccc(c23)C(=O)N1CCN1CCNCC1`, the growth is 81.5% (inactive).

`COc1ccc(S(=O)(=O)n2cc(C3OC(c4cc(OC)c(OC)c(OC)c4)=NN3C(C)=O)c3ccccc32)cc1OC` (stereo not given): the growth was 105% (inactive).
